gsp antag = qHTS for Antagonists of gsp, the Etiologic Mutation Responsible for Fibrous Dysplasia/McCune-Albright Syndrome: qHTS; gsp-mutant cells, cAMP HTRF, 30 min; Potency, µM (highest dose often 76.9 µM), for the others: top-dose activity change, negative = inhibition, hits mostly inhibitors; hit rate 0.4% among 340,000; calls by dose curve; cell line not stated here;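 also: intracellular cAMP measured with PDE inhibitor Ro 20-1724 present during compound exposure; potency is read from the fitted curve at half-maximal effect; % is scaled to controls: 0 for no effect and ±100 for the full control effect; nearly all actives have a fitted effect of over 65% in size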
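Cells, 2000/well, grown 16–24 h in DMEM 10% FBS with 0.5 mg/ml G418, then compounds plus […] (300 uM addition stock), 30 min at 37C. cAMP read by HTRF (cAMP-d2 and anti-cAMP antibody-K in lysis buffer) after 30 min RT.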
gsp agonist = qHTS for Agonist of gsp, the Etiologic Mutation Responsible for Fibrous Dysplasia/McCune-Albright Syndrome: qHTS | gsp mutant cells, cAMP HTRF, 30 min | Potency, µM (series often up to 76.9 µM), inactives show at the highest dose activation (cAMP increase), most hits filed as activators | hit rate 0.13% among 340,000; active = well fitted activation curve with a large enough effect; inconclusive = small, poorly fitted or top-dose-only effect, or another doubt; inactive = no such curve, though single readings can be large or run the other way; cell line not stated here;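 also: phosphodiesterase inhibitor Ro 20-1724 added with compounds to block cAMP breakdown; potency is read from the fitted curve at half-maximal effect; nearly all actives have a fitted effect of over 60% in size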
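Cells in DMEM/10% FBS with G418 were pretreated with compounds in DMSO plus […] (300 uM stock) for 30 min at 37C. cAMP was measured by HTRF (cAMP-d2 plus anti-cAMP antibody-K) after 30 min at room temperature.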
RXFP1 agonist = qHTS Assay for Agonists of the Relaxin Receptor RXFP1; HEK293T-RXFP1 cAMP TR-FRET, 30 min; response scale: percent of porcine relaxin response, buffer zero; Potency, µM (titrated, usually from 57.5 µM), for the others: top-dose activation, hits mostly activators; hit rate 0.3% among 370,000; active = well fitted activation curve with a large enough effect; inconclusive = small, poorly fitted or top-dose-only effect; also: potency is read from the fitted curve at half-maximal effect; % is scaled to controls: 0 for no effect and ±100 for the full control effect; nearly all actives have a fitted effect of over 60% in size
Target sequence (Q9HBX9 whole entry, looked up): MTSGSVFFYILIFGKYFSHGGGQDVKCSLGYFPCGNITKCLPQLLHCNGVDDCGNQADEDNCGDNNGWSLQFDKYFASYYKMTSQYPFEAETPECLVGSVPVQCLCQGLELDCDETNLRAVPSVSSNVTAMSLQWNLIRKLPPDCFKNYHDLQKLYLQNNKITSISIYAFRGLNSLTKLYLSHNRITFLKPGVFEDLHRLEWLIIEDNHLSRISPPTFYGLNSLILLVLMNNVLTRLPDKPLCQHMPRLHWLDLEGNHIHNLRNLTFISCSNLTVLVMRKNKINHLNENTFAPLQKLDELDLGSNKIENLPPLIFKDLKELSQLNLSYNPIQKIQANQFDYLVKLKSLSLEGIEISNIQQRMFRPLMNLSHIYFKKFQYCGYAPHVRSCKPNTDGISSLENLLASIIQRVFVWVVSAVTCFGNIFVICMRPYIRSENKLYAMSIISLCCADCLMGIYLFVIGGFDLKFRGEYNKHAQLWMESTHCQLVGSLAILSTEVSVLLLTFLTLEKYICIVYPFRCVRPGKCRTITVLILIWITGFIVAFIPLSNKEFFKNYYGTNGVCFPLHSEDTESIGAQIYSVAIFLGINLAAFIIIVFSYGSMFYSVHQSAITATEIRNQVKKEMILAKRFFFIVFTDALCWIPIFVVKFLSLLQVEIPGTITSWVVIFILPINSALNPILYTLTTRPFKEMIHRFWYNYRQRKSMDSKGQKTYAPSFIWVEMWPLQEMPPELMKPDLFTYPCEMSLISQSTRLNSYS
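HEK293 cells stably expressing RXFP1, treated 30 min at 37C with compounds plus PDE4 inhibitor Ro 20174; cAMP measured by HTRF TR-FRET. Normalized to buffer and 29 nM porcine relaxin; EC50 by Hill fit.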
pAkt inh = HTS Assay for Inhibitors of Akt Phophorylation: Primary Screen. Neuro2A IGF-stimulated pAkt S473 HTRF, 20 min; hits give low values. activity change, % for hits at 50 µM. hit rate 0.32% among 360,000; in the data active = activity change below about -80%; inconclusive = mostly about -51% to -80%; also: % is scaled to controls: 0 for no effect and ±100 for the full control effect
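Single-point screen (50 µM final compound) in Neuro2A cells stimulated 20 min with 6 nM IGF at 37 deg C. After lysis, Ser473-phosphorylated Akt read by HTRF (ex 330 nm, em 615/665 nm) as the 665/615 ratio.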
RXFP1 antagonist = qHTS Assay for Antagonists of the Relaxin Receptor RXFP1; activity change, negative = inhibition, % at 57.5 µM; HEK293-RXFP1, relaxin-stimulated cAMP HTRF, 30 min; hits give low values; Relaxin receptor 1 (Homo sapiens), Q9HBX9; hit rate 0.59% among 350,000;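 active = activity change of -60% or lower, but not beyond a set lower limit; inconclusive = change between -60% and -40%, or beyond the set limit; inactive = change above -40%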; also: % is scaled to controls: 0 for no effect and ±100 for the full control effect
Numbers without * were called inactive; i = inactive; ? = inconclusive; / = no result given; ! = not active in a repeat; [ ] = another dose, or the depositor's remark. Only some compounds are listed: those with a hit (about 1.2% of all), similar ones and a draw of the others.

SMILES | gsp antag | gsp agonist | RXFP1 agonist | pAkt inh | RXFP1 antagonist
CC12CCC(=O)N1C(C(=O)Nc1nc3ccc(S(C)(=O)=O)cc3s1)CS2 (stereo unspecified) | 2% | 11% | 4% | i | -3
COc1ccccc1OCC(=O)N(Cc1ccc(N(C)C)cc1)CC1CCCO1 (stereo unspecified) | / | / | -1% | / | -7
COc1ccc(NC(=O)Cn2c(SCc3ccc(F)cc3)nc3cccnc32)c(OC)c1 | / | / | 1% | / | 6
CCCOc1ccc(CC(=O)NCC2(c3ccccc3)CCOCC2)cc1OC | -11% | 0% | -4% | -117%* | 2
O=C(NNC(=S)Nc1ccccc1)c1cc(-c2cccnc2)nc2ccccc12 | -17% | 1%[15.4 µM] | 2% | i | -61*
COc1cc(C(=O)Nc2sc3c(c2C#N)CCN(C(C)=O)C3)cc(OC)c1OC | 0% | 10µM* | 17% | i | /
CCOC(=O)Cc1c(C)c2c(C)[nH]nc2oc1=O | 8% | 7% | 1% | i | -3
Cc1[nH]c2ccccc2c1NC(=O)CN1CCN(c2cccc(C(F)(F)F)c2)CC1 | 50µM* | -27% | 0% | i | 8
CCOC(=O)c1c(-c2ccccc2)oc2ccc(OCC)cc12 | -9% | 9% | 2% | i | -13
CCOC(=O)c1ccc(NC(=O)c2csc3c2CCCC3)cc1 | / | / | -2% | / | -93*
COc1cc(C2C(C#N)=C(N)N(Nc3ccccc3)C3=C2C(=O)CC(C)(C)C3)ccc1OCc1cccc(F)c1 (stereo unspecified) | -16% | -12% | 0% | -92%* | -26
O=C1Nc2ccccc2/C1=C\C(=O)c1ccccc1 | 7% | ? | 0% | i | ?
Cc1nc2ccc(NC(=O)c3cccc(S(=O)(=O)N(C)c4ccccc4)c3)cc2s1 | 35µM* | -69% | 4% | i | /
Cc1nc(SCC(=O)N2CCOCC2)c2c(C)c(C)sc2n1 | 0% | -11% | 10% | i | 8
OCC1OC(n2nnc3ccccc32)C(O)C(O)C1O (stereo unspecified) | -2% | 3% | 0% | -92%* | -12
N#Cc1c(-c2cccs2)nc(SCc2ccc(Cl)cc2)[nH]c1=O | 16% | 73%[15.4 µM] | 16µM* | i | -3
COc1ccc(CN2C(=O)c3cccnc3C2=O)cc1S(=O)(=O)N1CCOc2ccc(Cl)cc21 | -1% | 9% | 12% | i | 11
Cc1ccc(-n2ncc3c(Nc4cccc(C(F)(F)F)c4)ncnc32)cc1C | / | / | 9% | / | 3
N#CC(C#N)=C1C=CC=CN1/C(=C\c1ccccc1Cl)C(=O)c1ccccc1 | 10% | 4% | -1% | i | -82*
CCc1ccc(OCC(=O)N(Cc2ccc(C)cc2)Cc2ccco2)cc1 | / | / | 0% | / | -61*
O=C(Nc1ccc(N2CCOCC2)c(Cl)c1)c1ccc(Cl)cc1 | -28% | 4%[15.4 µM] | 2% | i | -83*
O=C1/C(=C/c2ccc(O)cc2)SC(=S)N1CC1CCCO1 (stereo unspecified) | 0% | ? | -1% | i | -73*
CCCCN(CC)CCNC(=O)c1cc2c(-c3ccc(Cl)cc3)nn(C)c2s1 | 10% | ? | 3% | i | -104*!
COc1ccc(CC(=O)NNS(=O)(=O)c2ccc([N+](=O)[O-])cc2)cc1OC | 7% | 1% | -1% | i | -84*
Cc1oc2ccc(O)c(CN3CCN(C)CC3)c2c1C(=O)Nc1cccc(Cl)c1C | / | / | 0% | / | 1
SMILES | gsp antag | gsp agonist | RXFP1 agonist | pAkt inh | RXFP1 antagonist
C[C@H]1NCc2cc(-c3ccc4c(=O)c(C(=O)O)cn(C5CC5)c4c3OC(F)F)ccc21 | / | / | / | / | 9
CC1=C(C(=O)Nc2cccc(C(=O)N3CCN(c4cccc(C(F)(F)F)c4)CC3)c2)SCCO1 | 50µM* | 1% | 3% | i | -28
O=C(CCN1C(=O)/C(=C/c2ccccc2F)SC1=S)Nc1cccnc1 | ? | -2% | 2% | i | -8
CCn1c(C)nc2cc(C(=O)OC(C(F)(F)C(F)F)C(F)(F)C(F)F)ccc21 | 22µM* | 11% | 0% | i | -5
Cc1ccc(-n2c(SCc3ccccc3F)nc3[nH]ncc3c2=O)cc1Cl | / | / | -3% | / | /
O=C(C[C@@H]1C[C@H]2c3cc(NC(=O)C4CCC4)ccc3O[C@H]2[C@@H](CO)O1)NCc1ccc(-c2ccccc2)cc1 | / | 32µM* | / | i | -3
O=C(CCc1nnc2n(Cc3ccc(Cl)cc3)c(=O)c3ccccc3n12)N1CCN(c2ccccn2)CC1 | -12% | ? | -1% | i | 11
CCOC(=O)CSc1nc2c(sc3ccccc32)c(=O)n1CCO | / | / | 3% | / | -13
O=C1C2CC=CCC2C(=O)N1c1ccc(N2CCN(c3ccccn3)CC2)c([N+](=O)[O-])c1 (stereo unspecified) | 22µM* | -1% | 1% | i | -31
CCCNS(=O)(=O)c1ccc(OCC(=O)Nc2ccccc2F)cc1 | -10% | -1% | 0% | -102%* | -4
O=C1CCC(C(=O)N2CCCC(N3CCN(c4cccc(C(F)(F)F)c4)CC3)C2)=NN1 (stereo unspecified) | 5% | 4.5µM* | 0% | i | -7
COc1ccc2c(C)c(CCC(=O)NCCc3ccc(Cl)cc3)c(=O)oc2c1 | / | / | 5% | / | -19
CC(=O)N(C(C)=O)N1C(=O)/C(=C/c2ccc(Cl)cc2)SC1=S | -6% | -15%[15.4 µM] | 1% | i | -109*
CC(=O)OCC1=C(C(=O)O)N2C(=O)C(NC(=O)c3ccc(F)cc3)C2SC1 (stereo unspecified) | -6% | -4% | 0% | i | 3
CC1CCCN(S(=O)(=O)c2ccc3c(c2)c(=O)nc2ccc(Cl)cn23)C1 (stereo unspecified) | 40µM* | ? | 1% | i | 40
CC(=O)N1c2ccc(S(=O)(=O)N3CCC(C(=O)Nc4ccc(F)cc4)CC3)cc2CC1C (stereo unspecified) | 10µM* | 8% | -2% | i | -12
Cc1ccc(NC(=O)Cn2c(=O)n(CCCCC(=O)NCc3ccco3)c(=O)c3ccccc32)cc1 | -3%[15.4 µM] | 27% | 2% | -113%* | -18
CCN1CCN(c2c(S(=O)(=O)c3ccc(C)c(C)c3)cnc3cc(OC)c(OC)cc23)CC1 | / | / | -2% | / | -10
COc1ccccc1OCCn1c(C(C)Oc2ccccc2)nc2ccccc21 (stereo unspecified) | / | / | 0% | / | -5
O=C(Nc1cccc(C(F)(F)F)c1)C1(c2ccccc2)CC1 | -16% | ? | 0% | i | -9
O=C(Nc1ccc(C(F)(F)F)cc1)C1(c2ccccc2)CC1 | -8% | 11%[15.4 µM] | -2% | i | -63*
COc1ccccc1NC(=O)c1sc2nc3n(c(=O)c2c1C)CCC3 | -2% | ? | 8.9µM* | i | 16
CCOC(=O)C(=O)/C(C#N)=C/Nc1ccccc1 | -8% | -8% | 0% | i | -1
CCN(CC)S(=O)(=O)c1ccc2c(c1)N(CC(=O)Nc1ccc(OC)cc1)C(=O)CS2 | / | / | 0% | / | -4

High-throughput results from PubChem.
